From PubChem BioAssay (NCI)
Compounds without any hit were thinned out: in the full panel of roughly 83,000, 20% have a hit.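 48-hour exposure, single concentration, 96-well plates; percent growth endpoint where 0 means no net growth. Active: below 10.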 Unmarked numbers belong to inactive results. The source made the active and inactive calls.

Key:
Test in all cases: NCI-60 one-dose screen, 48 h (100 = growth as untreated, 0 = no growth, -100 = all killed)
Conditions in all cases: 10 µM unless noted
SR leukemia = test system: SR leukemia
RPMI-8226 leukemia = test system: RPMI-8226 leukemia
OVCAR-8 ovarian = test system: OVCAR-8 ovarian
OVCAR-5 ovarian = test system: OVCAR-5 ovarian
OVCAR-4 ovarian = test system: OVCAR-4 ovarian
SK-OV-3 ovarian = test system: SK-OV-3 ovarian
IGROV1 ovarian = test system: IGROV1 ovarian
OVCAR-3 ovarian = test system: OVCAR-3 ovarian
HS 578T breast = test system: HS 578T breast
NCI/ADR-RES ovarian = test system: NCI/ADR-RES ovarian

Structure (SMILES) | growth (SR leukemia) | growth (RPMI-8226 leukemia) | growth (OVCAR-8 ovarian) | growth (OVCAR-5 ovarian) | growth (OVCAR-4 ovarian) | growth (SK-OV-3 ovarian) | growth (IGROV1 ovarian) | growth (OVCAR-3 ovarian) | growth (HS 578T breast) | growth (NCI/ADR-RES ovarian)
COc1ccc(NC(=O)C(=O)c2c[nH]c3ccc(F)cc23)cc1 | 81.4% | 92.7% | 99% | 106% | 102% | 89.4% | 118% | 99.8% | 104% | 96.2%
COc1cc2c(cc1OC)-c1ccc3cc4c(cc3c1N(CCCn1ccnc1)C2)OCO4 | 7.86% (active) | 0.821% (active) | 44.7% | 103% | 67.9% | 20.7% | 38.3% | 33.5% | 91.5% | 94.4%
O=C(NCOC(O)C(Cl)(Cl)Cl)NCOC(O)C(Cl)(Cl)Cl (stereo not given) | 109% | 105% | 104% | 89.7% | 108% | 90% | 99.1% | 116% | 108% | 103%
COc1cc(NC(=O)c2cc(O)c(CC=C(C)C)c(O)c2)cc2c1O[C@]1(C)CC[C@@H](O)C(C)(C)[C@H]1C2 | 14.1% | -29.3% (active) | 54% | 61.8% | 51.5% | 21.5% | 52.5% | 31.6% | 13.1% | 96.4%
CCOC(=O)c1c(C)nc2c(c1N)/C(=C/c1cc(OC)c(OC)c(OC)c1)C(=O)N2c1ccc(OC)cc1 | 12.4% | -6.44% (active) | 37.7% | 85.7% | 87% | 105% | 33.6% | 42.1% | 95.1% | 34.7%
C/C(Cc1ccc(Cl)cc1)=C(/c1ccc(Cl)cc1)c1ccc(OCCN(C)C)cc1 | -41.1% (active) | -41.4% (active) | 69.2% | 81.2% | 40.3% | 110% | 56.4% | 57.2% | 61% | 77.5%
N#Cc1c(-c2ccc(C(F)(F)F)cc2)cc(N2CC(O)C2)n2c1nc1ccccc12 | 73.5% | 78.8% | 19.4% | 77.5% | -29.8% (active) | 18.8% | 60.9% | 48.4% | 17.8% | 38.3%
Cc1cc(NS(=O)(=O)c2ccccc2)c(OS(=O)(=O)c2ccccc2)cc1C | 94.6% | 84.1% | 95.1% | 114% | 106% | 108% | 122% | 110% | 101% | 102%
NC(N)=N/N=C/c1ccc(Br)cc1 | 18.4% | 21.5% | 78.9% | 73.5% | 51.8% | -19.4% (active) | 19.3% | 62.3% | 67.5% | 28.2%
O=C(NC1CCOCC1)c1ccc2c(c1)CN(c1ncc(Cc3cccc(-n4cccn4)c3)s1)CC2 | 56.2% | 38.3% | 76.6% | 95.1% | 62.1% | 78.6% | 89.8% | 78.4% | 96% | 63.5%
CCOC(=O)c1c(C)nc2c(c1N)/C(=C/c1ccc(OC)cc1)C(=O)N2Cc1ccc(F)cc1 | 1.71% (active) | -17.2% (active) | 8.74% (active) | -45.2% (active) | 20.9% | 9.64% (active) | -9.78% (active) | -91.4% (active) | 54.7% | 15.1%
Cc1cc2c(F)c(Oc3ncnc(Nc4ccc(N5C[C@@H](C)N[C@@H](C)C5)cc4)c3C#N)cc(F)c2[nH]1 | -26.4% (active) | 2.98% (active) | 25.6% | 103% | 16.2% | 92.8% | 73% | -29.6% (active) | 64% | 50.6%
COc1ccc(/C=C2\C=C(c3ccccc3)N(CCc3ccccc3)C2=O)cc1OC | -1.98% (active) | 70.6% | 25.9% | 67.2% | -5.49% (active) | -30.3% (active) | 49% | 28% | 13.1% | 31.6%
